Data: PubChem BioAssay (NCATS)
Results filed as inconclusive are left out. Where a call stands in place of a potency, no number is given. Activity calls are given as the source filed them. Unless noted, calls follow the shape of the full dose curve.

Assays:
[1] = P-glycoprotein substrates identified in KB-8-5-11 adenocarcinoma cell line, qHTS therapeutic library screen (AID 1346987; active = well fitted curve in the direction sought with a large enough effect; an effect the other way counts as inactive or inconclusive; also: nearly all actives have a fitted effect of over 65% in size)
Outline: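 KB-8-5-11: colchicine-selected sub-line of KB-3-1 over-expressing P-gp; assay medium lacked colchicine. 72 h drug exposure at 37 degree C, CellTiter-Glo.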

[2] = Natriuretic polypeptide receptor (hNpr1) antagonism - Pilot counterscreen GloSensor control cell line (AID 1347045); also: series mostly up to about 38 µM
Outline: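 HEK293 cells carrying the GloSensor cGMP sensor (GIP/pGS-40F) were loaded with 2% GloSensor reagent for 2 h, exposed to compounds for 30 min, and then stimulated with 50 uM sodium nitroprusside for 20 min at room temperature.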

[3] = target: Atrial natriuretic peptide receptor 1 (Homo sapiens) (UniProt P16066); assay: Natriuretic polypeptide receptor (hNpr1) antagonism - Pilot screen (AID 1347049);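 also: agonist-evoked cGMP luminescence read 20 min after hNppA addition; series mostly up to about 58 µM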
Atrial natriuretic peptide receptor 1 (Homo sapiens), sequence (P16066 whole entry, looked up): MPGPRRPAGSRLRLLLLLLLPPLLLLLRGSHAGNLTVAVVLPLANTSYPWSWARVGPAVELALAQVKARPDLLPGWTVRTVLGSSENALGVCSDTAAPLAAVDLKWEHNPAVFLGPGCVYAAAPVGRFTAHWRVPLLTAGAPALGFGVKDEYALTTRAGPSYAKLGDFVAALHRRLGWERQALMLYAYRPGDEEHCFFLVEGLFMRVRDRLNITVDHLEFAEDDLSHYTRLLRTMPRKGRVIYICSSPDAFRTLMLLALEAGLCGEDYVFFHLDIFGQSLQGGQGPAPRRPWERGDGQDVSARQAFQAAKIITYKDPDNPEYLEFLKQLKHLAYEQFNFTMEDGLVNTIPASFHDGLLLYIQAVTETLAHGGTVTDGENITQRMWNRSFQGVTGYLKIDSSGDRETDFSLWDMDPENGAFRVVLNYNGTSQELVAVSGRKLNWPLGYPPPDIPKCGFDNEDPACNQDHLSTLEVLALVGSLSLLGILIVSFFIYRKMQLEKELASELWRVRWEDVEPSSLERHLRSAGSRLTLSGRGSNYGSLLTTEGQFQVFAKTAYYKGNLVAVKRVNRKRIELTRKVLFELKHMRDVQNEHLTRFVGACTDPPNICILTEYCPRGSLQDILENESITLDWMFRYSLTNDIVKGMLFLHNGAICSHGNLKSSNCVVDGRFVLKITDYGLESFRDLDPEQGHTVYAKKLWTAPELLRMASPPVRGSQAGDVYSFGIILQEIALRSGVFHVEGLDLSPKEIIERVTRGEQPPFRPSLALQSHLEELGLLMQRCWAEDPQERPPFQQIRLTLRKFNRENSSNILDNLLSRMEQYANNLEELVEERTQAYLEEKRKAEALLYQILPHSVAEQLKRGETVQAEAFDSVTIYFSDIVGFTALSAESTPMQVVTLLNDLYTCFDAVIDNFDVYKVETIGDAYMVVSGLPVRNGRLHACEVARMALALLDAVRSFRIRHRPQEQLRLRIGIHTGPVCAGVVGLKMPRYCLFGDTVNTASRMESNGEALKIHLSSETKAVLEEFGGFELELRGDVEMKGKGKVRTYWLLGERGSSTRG
Outline: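 HEK293 cells expressing hNpr1 and GloSensor cGMP luciferase, 1500/well, loaded with 2% GloSensor reagent 2 h, compound 30 min at room temperature; luminescence read before and 20 min after 0.1 nM hNppA stimulation.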

[4] = target: Atrial natriuretic peptide receptor 2 (Homo sapiens) (UniProt P20594); assay: Natriuretic polypeptide receptor (hNpr2) antagonism - Pilot subtype selectivity assay (AID 1347050)
Atrial natriuretic peptide receptor 2 (Homo sapiens), sequence (P20594 whole entry, looked up): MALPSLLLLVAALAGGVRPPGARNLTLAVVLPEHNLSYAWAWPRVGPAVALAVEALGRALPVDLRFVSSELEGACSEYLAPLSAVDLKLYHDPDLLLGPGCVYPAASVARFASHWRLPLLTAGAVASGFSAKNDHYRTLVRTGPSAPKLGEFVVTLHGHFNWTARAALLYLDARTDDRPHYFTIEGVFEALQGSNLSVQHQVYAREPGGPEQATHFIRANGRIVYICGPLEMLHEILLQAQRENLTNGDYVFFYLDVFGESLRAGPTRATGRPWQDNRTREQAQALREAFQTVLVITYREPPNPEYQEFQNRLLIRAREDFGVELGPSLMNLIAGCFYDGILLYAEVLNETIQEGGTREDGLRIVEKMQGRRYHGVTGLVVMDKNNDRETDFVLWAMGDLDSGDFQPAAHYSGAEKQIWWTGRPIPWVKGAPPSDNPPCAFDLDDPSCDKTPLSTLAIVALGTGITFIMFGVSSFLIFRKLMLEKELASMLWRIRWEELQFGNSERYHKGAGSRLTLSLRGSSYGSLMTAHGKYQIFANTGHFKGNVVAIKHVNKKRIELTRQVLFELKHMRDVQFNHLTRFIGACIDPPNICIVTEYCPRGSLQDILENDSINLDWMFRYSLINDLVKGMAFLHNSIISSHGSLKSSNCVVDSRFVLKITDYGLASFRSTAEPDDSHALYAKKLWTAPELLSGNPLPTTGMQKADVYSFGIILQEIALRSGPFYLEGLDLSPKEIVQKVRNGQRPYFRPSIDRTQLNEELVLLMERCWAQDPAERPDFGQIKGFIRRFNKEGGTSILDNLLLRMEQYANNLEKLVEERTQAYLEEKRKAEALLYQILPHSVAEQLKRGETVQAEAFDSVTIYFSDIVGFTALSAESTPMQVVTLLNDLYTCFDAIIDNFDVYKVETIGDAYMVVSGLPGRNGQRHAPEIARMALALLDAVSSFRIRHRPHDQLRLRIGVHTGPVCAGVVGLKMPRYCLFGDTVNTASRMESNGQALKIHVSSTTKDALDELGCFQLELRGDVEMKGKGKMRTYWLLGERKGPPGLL
Outline: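 HEK293 cells expressing hNpr2 and a GloSensor cGMP luciferase sensor, 1500/well, preloaded 2 h with 2% GloSensor reagent, compound 30 min, then 1 nM hNppC for 20 min. Antagonism from luminescence after versus baseline pre-read; LOPAC in 1:5 titrations.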

[5] = NS1 protein of Zika virus - qHTS assay to identify small molecule inhibitors in human HEK 293 cells (AID 1347053; active = well fitted curve in the direction sought with a large enough effect; an effect the other way counts as inactive or inconclusive; also: series mostly up to about 46 µM; nearly all actives have a fitted effect of over 55% in size)
Outline: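 HEK 293 cells, seeded 20 h at 37 C, were pretreated with compound 1 h, then infected with ZIKV MR766 (MOI = 0.5) for 24 h. NS1 was read by TR-FRET with two anti-NS1 antibodies, normalized to uninfected and infected wells.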

[6] = target: T1, Tyrosine-protein phosphatase non-receptor type substrate 1 (Homo sapiens) + Leukocyte surface antigen CD47 (Homo sapiens) (UniProt P78324+Q08722); assay: CD47-SIRPalpha protein protein interaction - LANCE assay qHTS validation (AID 1347057; active = well fitted curve in the direction sought with a large enough effect in the signal ratio, with a control signal flat, not every such curve was filed as active; the % refers to the signal ratio; also: series mostly up to about 38 µM)
T1 sequence (P78324 whole entry, looked up): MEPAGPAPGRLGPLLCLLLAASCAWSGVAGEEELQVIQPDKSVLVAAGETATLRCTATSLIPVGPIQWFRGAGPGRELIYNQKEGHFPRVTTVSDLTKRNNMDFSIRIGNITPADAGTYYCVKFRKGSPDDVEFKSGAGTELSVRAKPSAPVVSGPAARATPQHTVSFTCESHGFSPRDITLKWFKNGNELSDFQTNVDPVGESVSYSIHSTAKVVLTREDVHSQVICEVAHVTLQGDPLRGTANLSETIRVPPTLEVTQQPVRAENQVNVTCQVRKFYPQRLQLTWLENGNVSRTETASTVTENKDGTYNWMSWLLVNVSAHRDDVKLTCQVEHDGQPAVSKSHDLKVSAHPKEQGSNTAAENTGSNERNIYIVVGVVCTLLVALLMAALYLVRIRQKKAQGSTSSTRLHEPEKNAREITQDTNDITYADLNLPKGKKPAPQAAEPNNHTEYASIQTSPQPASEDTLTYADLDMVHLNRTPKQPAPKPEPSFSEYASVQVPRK
T1 sequence (Q08722 whole entry, looked up): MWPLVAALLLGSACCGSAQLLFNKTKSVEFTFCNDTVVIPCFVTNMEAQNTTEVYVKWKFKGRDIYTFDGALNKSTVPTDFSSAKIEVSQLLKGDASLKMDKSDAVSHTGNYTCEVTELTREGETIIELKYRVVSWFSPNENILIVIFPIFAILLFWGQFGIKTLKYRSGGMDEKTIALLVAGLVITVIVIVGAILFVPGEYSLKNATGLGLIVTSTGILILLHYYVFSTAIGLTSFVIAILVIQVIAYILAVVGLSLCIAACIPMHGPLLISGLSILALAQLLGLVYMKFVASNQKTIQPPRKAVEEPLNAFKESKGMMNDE
Outline: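 First, His-tagged CD47 and Eu-labelled anti-His antibody met the compound for 30 min; next, site-specifically biotinylated SIRPalpha was added for 30 min; finally streptavidin-APC was added before reading the TR-FRET ratio.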

[7] = target: T1, Tyrosine-protein phosphatase non-receptor type substrate 1 (Homo sapiens) + Leukocyte surface antigen CD47 (Homo sapiens); assay: CD47-SIRPalpha protein protein interaction - HTRF assay qHTS validation (AID 1347058; active = well fitted curve in the direction sought with a large enough effect in the signal ratio, not every such curve was filed as active; the % refers to the signal ratio;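 also: recombinant soluble extracellular CD47 with His tag and biotinylated SIRPalpha domains; series mostly up to about 38 µM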)
Outline: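 TR-FRET read (Ch1/Ch2 ratio) of soluble extracellular CD47 and Avi-biotinylated SIRPalpha domains in PBS pH 7.4 with 0.05% IGEPAL; 7-point compound titration. Sequential 30 min room-temperature steps; non-biotinylated SIRPalpha as control inhibitor.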

CC(=O)O[C@H]1C[C@@H](OC(C)=O)C(C)(C)C2C[C@@H](O)[C@]3(C)C(CC[C@@]4(C)[C@H](C5=CC(=O)OC5O)C[C@H]5O[C@]543)[C@]21C (stereo partly drawn)
Potency [1]: inactive

CCN1C[C@]2(COC)[C@H](O)C[C@H](OC)[C@@]34[C@@H]5C[C@@]6(O)[C@H](OC(=O)c7ccccc7)[C@@H]5[C@@](OC(C)=O)([C@@H]([C@H](OC)[C@H]23)[C@@H]14)[C@@H](O)[C@@H]6OC
Potency [1]: inactive

CC1=C2C[C@H]3[C@@H](CC=C4C[C@@H](O)CC[C@@]43C)[C@@H]2CC[C@]12O[C@@H]1C[C@H](C)CN[C@H]1[C@H]2C
Potency [1]: inactive

CCC(C)(OC(C)=O)C(=O)O[C@H]1[C@H](OC(C)=O)C[C@@H]2[C@@](C)([C@@H]3C[C@H]4C=CO[C@H]4O3)[C@H](C)C[C@H](OC(C)=O)[C@@]2(COC(C)=O)[C@@]12CO2 (stereo partly drawn)
Potency [1]: inactive

CCN1C[C@]2(COC)[C@H](O)C[C@H](OC)[C@]34[C@@H]5C[C@]6(O)[C@H](OC(=O)c7ccccc7)[C@@H]5[C@@](O)([C@H]([C@H](OC)[C@H]23)[C@@H]14)[C@@H](O)[C@@H]6OC
Potency [1]: inactive

CCN1C[C@@]2(COC)C3[C@@H](OC)C4[C@@H]1C3([C@@H]1C[C@]3(O)[C@H](OC(=O)c5ccccc5)[C@@H]1[C@]4(OC(C)=O)[C@@H](O)[C@@H]3OC)[C@H](OC)C[C@H]2O
Potency [2]: inactive
Potency [3]: inactive
Potency [4]: inactive
outcome [5]: inactive
Potency [6]: inactive
outcome [7]: inactive

C[C@@H]1O[C@H](C[N+](C)(C)C)CS1
Potency [2]: inactive
Potency [3]: inactive
Potency [4]: inactive

CN1[C@@H]2CC[C@H]1CC(OC(=O)C1C=Nc3ccccc31)C2 (stereo partly drawn)
Potency [1]: inactive

CCCN(CCC)CCc1c[nH]c2ccc(C(N)=O)cc12
Potency [2]: inactive
Potency [3]: inactive
Potency [4]: inactive
